Compounds with a hit are over-represented: about 3.7% of the library has one in this group of screens.
FEN1 inhibitor – blocks human flap endonuclease 1; P39748; Potency, µM (titrated, usually from 114 µM), inactives show at the top dose activity change, negative = inhibition, usual class: inhibitors; Recombinant FEN1 flap cleavage, fluorescence, 15 min; 390,000 tested, 0.35% active; further: potency means the concentration at half of the fitted maximal effect; on the % scale 0 is the no-effect control and ±100 the full control effect; nearly all actives have a fitted effect of over 65% in size
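Read-out was taken twice, immediately and after 15 min, following addition of 50 nM substrate to 10 nM FEN1 that had sat with test compound for 15 min at room temperature. Curves came from a four-parameter Hill model.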
PI5P4Ka inh – PI5P4K alpha (human) kinase inhibition; max response, %; P48426; 330,000 tested, 1.2% active; PI5P4Kalpha enzyme, ADP-Glo luminescence, 60 min; hits give low values; AID 652105; active means max response of -50% or lower; inconclusive means between -30% and -50%; inactive means -30% or higher; further: value at the top dose of about 77 µM; on the % scale 0 is the no-effect control and ±100 the full control effect
Target sequence (P48426 whole entry, looked up): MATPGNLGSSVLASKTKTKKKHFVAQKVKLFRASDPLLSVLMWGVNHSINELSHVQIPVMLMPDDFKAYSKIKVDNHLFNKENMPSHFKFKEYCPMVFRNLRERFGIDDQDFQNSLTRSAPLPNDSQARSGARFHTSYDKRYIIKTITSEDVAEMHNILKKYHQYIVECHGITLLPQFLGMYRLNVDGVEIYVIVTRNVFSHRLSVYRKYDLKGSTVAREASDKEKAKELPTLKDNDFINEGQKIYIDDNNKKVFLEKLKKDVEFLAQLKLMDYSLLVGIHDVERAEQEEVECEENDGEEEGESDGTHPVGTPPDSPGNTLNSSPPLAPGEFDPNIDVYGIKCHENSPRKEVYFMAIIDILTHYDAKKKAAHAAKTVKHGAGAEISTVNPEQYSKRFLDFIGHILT
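Controls without substrate or without enzyme flank wells where PI5P4Kalpha converts substrate using 5 microM ATP (final). Incubation lasts 60 minutes at room temperature; ADP formed is read by ADP-Glo luminescence.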
VDR inhibitor – inhibitors of human vitamin D receptor | VDR-SRC2-3 peptide fluorescence polarization, 2 h | Potency, µM, inactives show max response, negative = inhibition, usual class: inhibitors | 400,000 tested, 0.93% active; further: potency means the concentration at half of the fitted maximal effect; on the % scale 0 is the no-effect control and ±100 the full control effect
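The screen uses fluorescence polarization to detect compounds that interfere with recruitment of the SRC2-3 coactivator peptide to VDR; plates are read after 2 h at room temperature.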
PLK1 PBD inh – PLK1 (human) polo-box domain binding inhibition; 360,000 tested, 2.8% active; Plk1 PBD binding of FITC phosphopeptide, fluorescence polarization; Potency, µM, for inactives: max response, negative = inhibition, most hits filed as inhibitors; P53350; further: potency means the concentration at half of the fitted maximal effect; series mostly up to about 57 µM; on the % scale 0 is the no-effect control and ±100 the full control effect; nearly all actives have a fitted effect of over 65% in size
TCR act – activates T cell receptor signaling. primary human leukocytes, anti-CD3, IL-2 HTRF, 48 h. Potency, µM (top dose mostly 9.22 µM), for the others: at the top dose activation of IL-2 secretion, actives largely listed as activators. 330,000 tested, under 10 active; further: % of control where 0% means no effect
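Human primary leukocytes + a-CD3 beads + cpd, 48 hr; IL-2 in supernatant by HTRF (ex 320nm / em 665nm). No co-stimulatory signal supplied.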
WRN inhibitor – inhibitors of human WRN helicase; WRN helicase unwinding, fluorescent forked duplex, kinetic; Potency, µM (highest dose often 114 µM), for inactives: at the highest dose activity change, negative = inhibition, actives largely listed as inhibitors; 360,000 tested, 0.46% active; AID 651768; further: potency means the concentration at half of the fitted maximal effect; on the % scale 0 is the no-effect control and ±100 the full control effect; nearly all actives have a fitted effect of over 55% in size
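Enzyme (20 nM final) and test compound sit together 15 min at room temperature before substrate addition. Substrate is a single-forked duplex oligonucleotide (100 nM) labelled with fluorophore and quencher, with 2 mM ATP; helicase unwinding raises red fluorescence, read kinetically.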
* marks the source's active call; other numbers are inactive results; ? = inconclusive; . = no result shown; ! = a repeat was not active; [ ] = dose if it differs, or a comment. Unless noted, the call rests on the fitted dose curve; in most records, active means well fitted curve in the direction sought with a large enough effect; inconclusive means small, poorly fitted or top-dose-only effect, or another doubt; inactive means no such curve, though single readings can be large; an effect the other way counts as inactive or inconclusive.

SMILES	FEN1 inhibitor	PI5P4Ka inh	VDR inhibitor	PLK1 PBD inh	TCR act	WRN inhibitor
COP(=O)(OC)[C@@H](O)C(Cl)(Cl)Cl	.	.	-1%	.	.	.
CCc1ccc(N2C(=O)NC(=O)/C(=C/c3cccn3CCOc3ccc(C(C)CC)cc3)C2=O)cc1 (centres undefined)	-10%	-53*	-8%	-11%	0%[46.1 µM]	-5%[57.1 µM]
Cc1c(Cc2ccccc2)c(=O)oc2cc(OCc3ccc(C(=O)O)cc3)ccc12	-6%	1	1%	21µM*	-25%	-19%
CCCC[C@@H](C)[C@@H](OC(=O)C[C@@H](CC(=O)O)C(=O)O)[C@H](C[C@@H](C)CCCCCC[C@@H](O)C[C@H](O)[C@H](C)N)OC(=O)C[C@@H](CC(=O)O)C(=O)O	.	.	-17%	.	.	.
CC(C)(C)C(O)C(Cc1ccc(Cl)cc1Cl)n1cncn1 (centres undefined)	.	.	9%	.	.	.
NC(=O)C1CCN(/C=C2\C(=O)NC(=O)N(Cc3ccco3)C2=O)CC1	?	-61*	0%	?	0%	?
COc1ccccc1C=C1C(=O)NC(=S)NC1=O	-1%	-86*	45µM*	24µM*	0%	?
O=C1NC(=S)NC(=O)C1=Cc1ccc2c(c1)CCN2CCCCl	?	-92*	?	2.7µM*	10%	56µM*
C(=C/c1ccccc1)/CN1CCN(CCOC(c2ccccc2)c2ccccc2)CC1	.	.	-7%	.	.	.
Cc1ccc(/C=C2\C(=O)NC(=O)N(CC3CCCO3)C2=O)s1 (centres undefined)	?	?	?	4.7µM*	-1%	-20%
O=c1c2ccccc2nc(/C=C/c2ccccc2O)n1-c1ccc(Br)cc1	?	.	-19%	.	.	.
CCn1c(O)c(C=Nc2ccc(N3CCOCC3)c(Br)c2)c(=O)n(CC)c1=S	8%	.	-11%	-1%	-3%	8%
CCCCCC(O)C1C(=O)OC(C)C(O)\C=C/C=C\C=C/C=C\C=C(\C)C(O)C(O)C(O)CC(O)CC(O)CC(O)CC(O)CC1O (centres undefined)	.	.	2%	.	.	.
O=[N+]([O-])/C=C/c1c(Cl)cccc1Cl	-5%	-10	20µM*	2.7µM*	-3%	32µM*
COc1ccc(C=C2C(=O)N(C)C(=O)N(C)C2=O)cc1CSc1ccccn1	-2%	?	79µM*	6µM*	5%	?
CC1(C)C(O)CC(O)[C@]2(C)C1CC(=O)[C@]1(C)C2CC[C@@]2(C)C(c3ccoc3)OC(=O)C3OC321 (some centres undefined)	.	.	1%	.	.	.
CCC(Oc1ccc(Cl)cc1)C(=O)OC1CC2CCC(C1)N2C (centres undefined)	.	.	0%	.	.	.
Cc1cc(/C=C2/C(=O)NC(=O)N(Cc3ccco3)C2=O)c(C)n1-c1ccccc1	4%	?	-5%	?	9%[46.1 µM]	?
O=C(O)CCCCC1SCC2NC(=O)NC21 (centres undefined)	1%	5	6%	-11%	0%	1%
CC(C)CN1CCCC2(CCN(C(=O)Oc3ccccc3)CC2)C1	.	.	-16%	.	.	.
O=c1[nH]c(=O)n(-c2ccc(Br)cc2)c(O)c1C=NCCN1CCCCC1	-5%	-2	6%	-10%	-3%	-3%
CN1CC[C@@]2(CCCN(C(=O)Oc3ccccc3)C2)C1	.	.	-13%	.	.	.
N#CC(C#N)=Cc1cc(O)c(O)c(O)c1	.	.	22µM*	.	.	.
CN1C(=O)/C(=C\N2CCc3ccccc32)C(=O)NC1=S	-18%	?	-1%	4%	3%[46.1 µM]	50µM*
CCOc1cc(/C=C2\C(=O)NC(=O)N(C)C2=O)cc([N+](=O)[O-])c1O	1%	?	-27%	7.5µM*	11%	-26%
SMILES	FEN1 inhibitor	PI5P4Ka inh	VDR inhibitor	PLK1 PBD inh	TCR act	WRN inhibitor
O=C(Nc1cccc(C(=O)Nc2cc(C(=O)Nc3ccc([S+](=O)([O-])[O-])c4cc([S+](=O)([O-])[O-])cc(SOOO)c34)ccc2F)c1)Nc1cccc(C(=O)Nc2cc(C(=O)Nc3ccc([S+](=O)([O-])[O-])c4cc([S+](=O)([O-])[O-])cc([S+](=O)([O-])[O-])c34)ccc2F)c1	.	.	40µM*	.	.	.
Cc1cccc(N2C(=O)NC(=O)/C(=C\c3ccc(N4CCOCC4)cc3)C2=O)c1	-3%	?	-11%	9.5µM*	1%	?
CCOc1cc(-c2c(C#N)c(=O)[nH]c3c2c(C)nn3-c2ccc(F)cc2)ccc1O	7%	-56*	4%	?	-2%	-34%
NC(N)=NCCC[C@H](N)C(=O)O	28%[57.1 µM]	.	-3%	.	.	.
CCOP(=O)(CCP(=O)(OCC)OCC)OCC.C[CH2][Sn]([Cl])([Cl])[CH2]C	-13%	-1	?	8.4µM*	9%	-12%
COc1cc(/C=C2/SC(=S)N(Cc3ccccc3)C2=O)ccc1OCC(=O)O	?	-17	89µM*	?	2%	-13%[57.1 µM]
COC(=O)C1=Nc2ccccc2/C1=C\c1c(O)n(-c2ccc(OC)cc2)c(=O)[nH]c1=O	-14%	.	?	3.4µM*	.	?
CC(C)c1ccc(N2C(=O)NC(=O)/C(=C\C=C\c3ccco3)C2=O)cc1	?	-69*	37%	?	6%	?
CN1C(=O)C(=Cc2c(OCc3cnc(Cl)s3)ccc3ccccc23)C(=O)N(C)C1=O	?	-24	?	4.7µM*	-4%	-16%
N#CC1=C(N)Oc2c(c(=O)sc3ccccc23)C1c1cccnc1 (centres undefined)	-6%	-63*	14%	0%	.	-13%
C#Cc1cccc2c1c(C(=O)c1ccc(Cn3c(C)nc4cnccc43)c(F)c1)cn2C(=O)N(C)C	.	.	7%	.	.	.
CC(C)CC1C(C#N)=C(N)Oc2c1c(=O)oc1ccccc21 (centres undefined)	?	-19	?	12µM*	6%	3%
C=CCN1CCC23c4c5ccc(O)c4OC2/C(=N/N=C2\CCC4(O)C6Cc7ccc(O)c8c7C4(CCN6CC=C)C2O8)CCC3(O)C1C5 (centres undefined)	.	.	-12%	.	.	.
COc1cc(C2c3cc4c(cc3C(O)C3COC(=O)C23)OCO4)cc(OC)c1O (centres undefined)	.	.	0%	.	.	.
Cc1cc(=O)oc2c1c(C)nn2-c1nn[nH]n1	-4%	?	?	11µM*	.	-3%
CC(C)=CCCC1(C)C=Cc2c(O)c3c(c(CC=C(C)C)c2O1)OC12C(=CC4CC1C(C)(C)OC2(C/C=C(/C)C(=O)O)C4=O)C3=O (centres undefined)	.	.	2.2µM*	.	.	.
CCC1COC(Cn2cncn2)(c2ccc(Cl)cc2Cl)O1 (centres undefined)	.	.	-13%	.	.	.
O=C1NC(=O)N(c2ccccc2)C(=O)/C1=C/c1ccc(Sc2ccccc2)o1	7%	.	?	?	6%	45µM*
COc1ccc(C[C@H]2NC[C@H](O)[C@@H]2OC(C)=O)cc1	.	.	35µM*	.	.	.

Bioassay records deposited in PubChem by National Center for Advancing Translational Sciences (NCATS).
